Screens from PubChem.
Neddyl block = inhibitors of cullin neddylation, primary screen, biochemical, TR-FRET, uHTS, NAE and Ubc12 | inhibition, % at 25 µM | actives 0.58% (n = 360,000) | NEDD8-conjugating enzyme Ubc12 (Homo sapiens) + NEDD8-activating enzyme E1 regulatory …; in the data active = inhibition above about 36%
PfG6PD inh = PfG6PD enzyme inhibitors, primary screen, biochemical, fluorescence intensity, uHTS | glucose-6-phosphate dehydrogenase-6-phosphogluconolactonase (Plasmodium falciparum 3D7) | PfGluPho enzyme, NADPH resazurin-diaphorase fluorescence | inhibition, % at 20 µM | actives 0.78% (n = 350,000) | AID 504690, 2011;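 active = inhibition reaching at least a set limit at 20 µM in the primary screen, cut at about 59% in these data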;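 also: 0% = DMSO wells with substrate and 100% = DMSO wells lacking glucose-6-phosphate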
GC-B act = human GC-B receptor activators, primary screen, HEK293 GC-B cells, cGMP TR-FRET, EC30 CNP. actives 0.11% (n = 370,000). AID 1920062, 2024. 0% at EC30 CNP, 100% saturating CNP. activation, % at 10 µM. Atrial natriuretic peptide receptor 2 (Homo sapiens), P20594;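 active = activation at 10 µM reaching about 35% in either raw or pattern-adjusted values, limit read from the data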
GC-A act = GC-A stimulated cGMP production enhancers – HEK293 GC-A cells, cGMP TR-FRET, EC30 ANP, primary screen; AID 1671463, 2021; 0% at EC30 ANP, 100% saturating ANP; actives 0.14% (n = 370,000); activation, % at 10 µM; in the data active = activation above about 40%
A3A deaminase = APOBEC3A ssDNA deaminase inhibitors, primary screen, selectivity assay for APOBEC3G inhibitor project, biochemical, FAM/TAMRA oligo cleavage fluorescence | AID 493011, 2011 | actives 0.41% (n = 330,000) | DNA dC->dU-editing enzyme APOBEC-3A (Homo sapiens), P31941 | inhibition, % at 20 µM | recombinant A3A, FAM/TAMRA ssDNA deamination fluorescence;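 active = at least 40% inhibition at 20 µM here, with at most 30% in a related deaminase screen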;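 also: plate controls were A3A with DMSO for no effect and wells lacking A3A enzyme for full effect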
APOBEC3G inh = APOBEC3G DNA deaminase inhibitors, primary screen, biochemical, fluorescence, single-stranded DNA substrate, uHTS | DNA dC->dU-editing enzyme APOBEC-3G (Homo sapiens), Q9HC16 | AID 493012, 2011 | actives 0.28% (n = 330,000) | recombinant A3G, ssDNA deamination FAM/TAMRA fluorescence | inhibition, % at 20 µM;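 active = inhibition of at least 40% at 20 µM, with no more than 30% in the related APOBEC3A deaminase screen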;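 also: plate controls were DMSO wells with A3G for no effect and wells lacking A3G enzyme for full effect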
Numbers without * were called inactive; . = not tested or not shown. Shown are actives, neighbours in structure and some others; about 2% of the full set was active somewhere.

SMILES | Neddyl block | PfG6PD inh | GC-B act | GC-A act | A3A deaminase | APOBEC3G inh
COc1ccc(CCn2c(=N)c(S(=O)(=O)c3ccc(C)cc3)cc3c(=O)n4ccccc4nc32)cc1 | 36 | -1 | -2 | -2 | -3 | -8
Oc1ccc(C2N=C(c3ccccc3)NC(c3ccccc3)=N2)cc1 | 5 | -12 | 34* | 27 | 2 | -2
Oc1ccc(N2CCN(c3ncnc4sc5c(c34)CCC5)CC2)cc1 | -2 | 62* | -8 | -2 | -3 | 15
O=C(Nc1cccc2nsnc12)c1ccc2c(c1)OCCO2 | 46* | 13 | -1 | -2 | 1 | 1
NC(=O)c1c(NC(=O)c2ccc(F)cc2)sc2c1CCC2 | -16 | 47 | -4 | -3 | 3 | -2
COc1cc2c(cc1OC)CN(CCC(=O)c1ccc(Br)cc1)CC2 | . | 14 | -11 | 42* | -3 | -8
O=C(Nc1ccc2c(c1)OCO2)OC1CCC12CCCCC2 (configuration not stated) | . | . | -2 | 2 | . | .
COCCCNC(=O)COC(=O)c1ccc(-c2nc3ccccc3s2)s1 | . | -5 | 0 | 6 | -1 | -4
C[C@@H]1COc2cc(F)ccc2S(=O)(=O)N1C | . | . | 5 | -4 | . | .
COC(=O)c1ccc2nc(-c3ccc(C)cc3)c(Cc3cccc(F)c3)n2c1 | . | . | 46* | 32 | . | .
CC(C)(C)C(=O)c1c(N)[nH]c(C(=O)c2ccccc2)c1-c1ccc([N+](=O)[O-])cc1 | . | . | -4 | -9 | . | .
COc1ccccc1-n1c(SCC(=O)Nc2cc(C)on2)nc2c([nH]c3ccccc32)c1=O | -22 | 15 | 0 | 71* | -3 | -9
Cn1c(=O)c2[nH]c(SCC(=O)N3CCN(c4cccc(C(F)(F)F)c4)CC3)nc2n(C)c1=O | . | . | -1 | -1 | . | .
O[C@H](COc1ccc(OC(F)(F)F)cc1)CN1CCC(C(O)(c2ccccc2)c2ccccc2)CC1 | . | . | -9 | -7 | . | .
CCOc1ccc(CNc2ccc(N3CCOCC3)c(C(=O)O)c2)cc1 | 31 | -1 | 4 | 1 | -1 | -4
Cc1ccc(C(=O)Nc2sc3c(c2C(=O)O)CCC(C)C3)o1 (configuration not stated) | 53* | 26 | -3 | -4 | -3 | -3
CC(COc1cc(F)cc(F)c1)CN1CCC(C(O)(c2ccccc2)c2ccccc2)CC1 (configuration not stated) | . | . | 2 | 2 | . | .
O=P(O)(O)c1cc(-c2ccccc2)oc1-c1ccccc1 | 46* | -8 | 2 | -1 | -4 | -4
COc1cc(OC)cc(C(=O)N2CCN(c3ccc(N4CCOCC4)nn3)CC2)c1 | 57* | 5 | 1 | 1 | -3 | -2
CCOC(=O)c1cnc2c(c(C)nn2C)c1Oc1cc(Cl)cc(Cl)c1 | 22 | -5 | -10 | -2 | -2 | -5
COc1cccc2cc(-c3nc(-c4cccs4)cs3)c(=O)oc12 | 46* | -4 | -5 | 9 | 0 | -3
S=C(c1ccc(-c2cc(Cl)ccc2Cl)o1)N1CCOCC1 | -5 | 2 | 43* | 18 | -1 | -4
Cc1ccnc(Nc2nc(-c3c(C)nc4sccn34)cs2)c1 | 9 | 45 | 37* | 32 | -2 | -11
S=C1Cc2ccccc2N1 | -19 | 67* | 11 | 1 | . | .
CC(C)(C)OC(=O)n1cccc1/C=C1\c2ccccc2C(=O)N1c1ccccc1 | 42* | 0 | . | . | . | .
SMILES | Neddyl block | PfG6PD inh | GC-B act | GC-A act | A3A deaminase | APOBEC3G inh
CC(C)C[C@@H]1COc2cc(Br)ccc2S(=O)(=O)N1Cc1cn(CCC2OCCCO2)nn1 | . | . | 4 | 1 | . | .
COc1ccc(CN2C(C(=O)NCC(C)C)CSCCS2(=O)=O)cc1 (configuration not stated) | . | . | 3 | -1 | . | .
O=C1c2sc3nc4n(c(=O)c3c2CCC1Br)CCCCC4 (configuration not stated) | -30 | 80* | -3 | 4 | 1 | 26
CC(C)n1c(=O)[nH][nH]c1=S | 1 | 75* | -1 | 2 | -8 | 4
CCOc1ccc2oc(C(=O)NCc3ccccc3CN3CCCC3)c(C)c2c1 | 52* | 16 | 5 | 3 | 1 | -6
COc1ccc(OCC(C)CN2CCC(C(O)(c3ccccc3)c3ccccc3)CC2)cc1 (configuration not stated) | . | . | -11 | -11 | . | .
N#Cc1cccc(-c2nnc(SCc3ccccc3C#N)o2)c1 | 5 | 0 | 38* | 35 | 4 | -1
O=C(c1ccc(C#Cc2ccccc2)cc1)N1CCC(O)CC1 | . | . | -5 | 10 | . | .
Cc1ccc(OCc2nnc(SCC(=O)c3ccc4ccccc4c3)n2-c2ccc(Cl)cc2)cc1 | . | . | 11 | 0 | . | .
O=C(NCc1ccco1)c1cnc2sccn2c1=O | 4 | -5 | -4 | -1 | 1 | -8
CCc1ccc(CCNC(=O)OC2CC3CC2[C@H]2CCCCN2C3)cc1 (some centres not stated) | . | . | 2 | -2 | . | .
COc1ccc(C2NC(=O)c3sc4nc(C)c(C(C)=O)c(-c5ccc(Cl)cc5)c4c3N2)cc1 (configuration not stated) | -164 | -4 | 31 | 46* | 4 | 1
NC(=O)C1CCN(C(=S)c2ccc(-c3ccc(Br)cc3)o2)CC1 | -17 | 44 | 47* | 45* | -3 | 17
O=C1/C(=C/c2ccc(N3CCOCC3)o2)SC(=Nc2ccccc2)N1CCc1c[nH]c2ccccc12 | -40 | 77* | . | . | -16 | -43
CN(C)C(CNC(=O)c1ccc2[nH]c(=O)c(=O)[nH]c2c1)c1ccco1 (configuration not stated) | 52* | -3 | 4 | 3 | 0 | -3
CCOC(=O)C1=C(N)Oc2cc(O)ccc2C1c1ccc(C)cc1 (configuration not stated) | 6 | 2 | 0 | 49* | -7 | -5
CN1CCCN(c2cc(-c3ccc4ccccc4c3)nc3ccnn23)CC1 | 46* | . | -2 | 0 | . | .
